# Screens from PubChem BioAssay.
# Rows were chosen to be rich in hits. Some 4% of all compounds tested hit in one or more screens of this group.
# GDH-TPI counter – counter-screen for M. tuberculosis FBA inhibitors: GDH-TPI coupled enzymes. GDH-TPI coupled enzyme counterscreen, NADH absorbance. inhibition, % at 4.8 µM. 1.2% of 360,000 active. AID 588335; in the data active = inhibition above about 30%;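 note: 0% = DMSO wells and 100% = wells lacking the enzyme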
# RecA intein inh – Mtb RecA intein splicing inhibition. inhibition, % (concentration not given with the values). AID 2221. cell-free RecA intein splicing, fluorescence. 0.75% of 290,000 active. P9WHJ3; in the data active = inhibition above about 30%;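 note: 0% = vehicle wells and 100% = reference inhibitor control wells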
# UGM FP inh – Mtb UDP-galactopyranose mutase inhibition. inhibition, % at 10 µM. AID 504406. purified UGM, fluorescence polarization probe displacement. 0.06% of 320,000 active. P9WIQ1; in the data active = inhibition above about 10%, passing the limit was not always enough
# Target sequence (P9WIQ1 whole entry, looked up): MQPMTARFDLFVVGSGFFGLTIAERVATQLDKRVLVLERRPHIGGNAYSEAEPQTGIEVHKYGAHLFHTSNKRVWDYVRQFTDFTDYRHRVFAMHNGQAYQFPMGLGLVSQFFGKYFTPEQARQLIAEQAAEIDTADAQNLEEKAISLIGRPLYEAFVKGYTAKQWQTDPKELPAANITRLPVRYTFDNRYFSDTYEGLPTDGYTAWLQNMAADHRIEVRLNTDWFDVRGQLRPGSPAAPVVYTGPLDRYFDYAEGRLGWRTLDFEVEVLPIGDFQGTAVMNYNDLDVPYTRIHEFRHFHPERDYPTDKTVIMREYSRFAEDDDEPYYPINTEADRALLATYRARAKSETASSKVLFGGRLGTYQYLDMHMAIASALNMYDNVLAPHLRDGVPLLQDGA
# FBA Mtb inh – inhibitors of M. tuberculosis fructose-bisphosphate aldolase; 2.3% of 360,000 active; inhibition, % at 1 µM; P9WQA3; purified M. tuberculosis FBA, fluorescence read-out; in the data active = inhibition above about 27%;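 note: 0% = vehicle and 100% = reference inhibitor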
# Rv3671c protease – inhibits the M. tuberculosis serine protease Rv3671c | AID 2606 | inhibition, % at 5.96 µM | P9WHR9 | 0.048% of 320,000 active; in the data active = inhibition above about 38%;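 note: extracellular domain of Rv3671c used as enzyme; 0% = enzyme with DMSO and 100% = no enzyme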
# Mtb bLac sens – beta-lactam sensitization of Mtb H37Rv; 0.27% of 330,000 active; inhibition, % at 25 µM; M. tuberculosis H37Rv growth with meropenem, percent inhibition; AID 434955; call rule not given here;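 note: growth measured after seven days incubation then overnight dye step; 0% = bacteria only wells and 100% = bacteria with antibiotic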
# Starred values were filed as active, the others as inactive; i = inactive; x = no result shown; + = active, no number.
SMILES,GDH-TPI counter,RecA intein inh,UGM FP inh,FBA Mtb inh,Rv3671c protease,Mtb bLac sens
CCOC(=O)N1CCC(NC(=O)c2ccc3c(c2)N(CC)CCS3)CC1,2.4,-0.2,0.2,73.4*,-9.3,-4.2
CCOc1ccc(C2C(C(=O)OC)=CN(CCOC)C=C2C(=O)OC)cc1,8.3,-249.9,0.5,+,-1.3,2.4
COc1cc2c(cc1OC)C(c1ccc(-c3ccc(Cl)cc3Cl)o1)=NCC2,31.8*,0.2,-1.8,1.9,-10.4,10.9
O=c1/c(=C\c2ccc(F)cc2)sc2n1CCCN=2,32.7*,x,0.8,0.2,2.5,-4.3
COC(=O)c1ccc(-c2ccc(/C=N/N3C(=O)C4C5C=CC(C6CC56)C4C3=O)o2)cc1 (stereo not given),34.4*,1.3,0.4,4.3,-12.6,28.5
CN(C)S(=O)(=O)c1ccc2nc(NC(=O)c3cccnc3)sc2c1,36.1*,-3.3,-0.9,0.5,-20.8,-4.0
Oc1c(Br)cc(/C=N/n2c(-c3ccccc3)n[nH]c2=S)c(O)c1Br,36.1*,-2.2,-0.4,3.9,x,-5.6
Cc1cc(-n2c(=O)c(C#N)cc3c(=O)n4ccccc4nc32)no1,11.0,-441.3,1.7,+,0.8,49.9
CCCCc1cc(=O)oc2c(CN(C)C)c(O)ccc12,27.7,-78.2,-2.2,x,2.6,-0.5
O=[N+]([O-])c1cccc(CON=Cc2ccccc2O)c1,7.1,x,x,-0.8,x,x
O=C(CCCSc1nc(-c2ccco2)cc(C(F)(F)F)n1)NCC1CCCO1 (stereo not given),32.9*,x,2.5,-0.3,5.2,31.9
CCCCC(NC(=O)Cc1c(C)c2cc3c(-c4ccccc4)coc3c(C)c2oc1=O)C(=O)O (stereo not given),15.6,5.8,1.1,3.1,-15.2,-5.2
CCCn1c(=O)c(-c2nc3ccccc3[nH]2)c(O)c2ccccc21,18.6,0.4,-0.2,13.7,3.2,27.9
O=C(NCCc1ccccc1)C1CCC(=O)N(CCCN2CCCC2=O)C1 (stereo not given),-0.8,0.8,1.8,-0.9,1.8,-3.7
CCC(=O)N(CCc1ccccc1C)Cc1cc2ccc(C)cc2[nH]c1=O,12.9,-1.8,-0.7,1.1,-5.6,-0.6
Oc1ccc(/C=N/n2c(-c3ccccc3)n[nH]c2=S)cc1Br,47.6*,-0.7,1.5,-1.0,x,2.1
Cc1ccc(C(=O)N/C(=C\C=C\c2ccccc2)C(=O)NCc2ccco2)cc1,35.9*,6.3,1.0,3.6,-10.2,12.3
COc1ccc(N2CCN(CCNC(=O)c3c(C)cc(=O)oc3C)CC2)cc1,40.5*,-2.6,x,2.0,0.3,1.5
CCC1Sc2ccc(S(=O)(=O)CCC(=O)Nc3cc(C)ccn3)cc2NC1=O (stereo not given),8.3,-0.1,-0.4,-1.8,-3.3,-0.5
CCOc1cc(/C=C2/C(=O)N(c3ccccc3)N=C2C)ccc1OC(=O)c1cccs1,8.4,-11.1,2.3,-2.4,-174.8,67.4
Nc1ccc2nc(CN3CCOCC3)[nH]c2c1,1.3,41.9*,0.5,0.7,5.9,2.8
Cc1ccc(C(=O)OCC(=O)c2ccc(Br)cc2)cc1S(=O)(=O)N1CCOCC1,1.3,x,x,-0.3,x,x
COc1ccc(/C=N/NC(=S)Nc2ccccc2[N+](=O)[O-])cc1O,49.4*,14.1,1.7,-8.6,-7.5,-4.7
Cc1cccc(CC(=O)NCC2CCCCC2)c1,-2.6,0.6,-1.2,-0.7,0.7,-5.5
Cc1ccc(-c2cc(-c3ccc(C)o3)nc(N)c2C#N)cc1,11.9,-4.5,3.0,18.9,1.6,36.2
CCOc1cc(/C=N/N=C2/NC(=O)C(CC(=O)O)S2)ccc1OCc1ccc(Cl)cc1Cl (stereo not given),27.9,7.9,-0.9,0.1,-23.1,3.3
CN1c2ccccc2C(O)=C(C(=S)Nc2ccc(F)c(Cl)c2)S1(=O)=O,30.8*,3.6,1.2,9.9,-1.6,1.8
c1ccc(-c2ccnc3ncnn23)nc1,6.0,1.3,-1.2,3.1,-5.6,9.7
Cc1cc(C(=O)N/N=C/c2ccc(O)c([N+](=O)[O-])c2)n[nH]1,42.6*,-4.4,2.3,-8.6,-10.5,4.2
CC(C)c1nc2oc3c(=O)[nH]cnc3c2c2c1CCC2,5.5,3.6,-3.0,5.8,0.6,-1.1
